The record followed here is PubChem BioAssay AID463173 (ICCB-Longwood Screening Facility, Harvard Medical School, 2010).

Each structure is given as a SMILES string. Hit rate of the full screen: of about 52,000 compounds, about 4,300 (8.3%) were called active. No stated cut-off is given here; in the data, active means survival mostly below about 52% (no sharp cut-off); inactive means mostly above about 56%. What follows is part of a selection rich in actives, with near analogues and random picks from the rest.

In the test the test system is DeltatarO mutant. The experiment in a line: growth inhibition of S. aureus wild type versus tarO mutant, primary screen, teichoic acid synthesis inhibitors, RN4220, OD600 (AID 463173). As to conditions: OD600, 18 h, hits give low values, screened at 18.75 µg/mL (by protocol).
As for `CCOC(=O)c1ccc(NC(=O)CCC(=O)N2Cc3ccccc3Oc3ncccc32)cc1`, the survival is 92% (inactive).
Then `CCN(c1ccccc1)S(=O)(=O)c1ccc(F)c(C(=O)Nc2ccc(C)cc2)c1`, with 100% (inactive); and `CCSc1nc(=O)c2c(n1C)NC(=O)CC2c1ccc(O)cc1OC` (stereo not given), with 57% (inactive).
Then `CCOc1ccc(NC(=O)CSC2=Nc3ccccc3C3=NC(CCC(=O)NCc4cccs4)C(=O)N23)cc1` (stereo not given), with 70% (inactive).
Regarding `O=C(CNS(=O)(=O)c1cccs1)N1CCN(c2ccccc2F)CC1`, the survival is 51% (inactive).
With `CCCCOc1ccc(-c2cc3c(=O)n(CC(=O)Nc4ccc(Cl)cc4Cl)ccn3n2)cc1`, the survival was 133% (inactive).
Then `COc1ccccc1N1CCN(Cc2cc(COC(C)C)c3cccnc3c2O)CC1`, with 84% (inactive); and `CS(=O)(=O)c1ncc(Cl)c(C(=O)Nc2c(C(=O)Nc3ccccc3)oc3ccccc23)n1`, with 55% (inactive); and `COc1ccc(-c2nc(CSCC(=O)NCCc3ccccc3)c(C)o2)cc1`, with 86% (inactive).
Then `Cc1ccc(-n2c(-c3cccc(C)c3)nc3c(cnn3-c3ccccc3)c2=O)cc1`, with 19% (active); and `COc1ccc(Cl)cc1NC(=O)c1nn(C)c2c1CS(=O)(=O)c1ccccc1-2`, with 53% (inactive); and `COC(=O)c1ccc(C2c3c(-c4ccc(Br)cc4)n[nH]c3C(=O)N2c2ccc(Cl)cc2)cc1` (stereo not given), with 93% (inactive).
Then `CC(C)c1ccc(NC(=O)Nc2csc3c2CCCC3)cc1`, with 13% (active); and `O=C(Nc1c(C(=O)N2CCN(c3ccc(F)cc3)CC2)oc2ccccc12)c1ccco1`, with 74% (inactive); and `CCCc1cc(=O)n2[nH]c(NCc3c(F)cccc3Cl)nc2n1`, with 86% (inactive).
`CCCN(C(=O)c1cc2c(s1)-c1c(C)cccc1OC2)c1ccc(OCC)cc1`: the survival is 98% (inactive).
With `Cc1nnc(SCC(=O)Nc2ccc(N(C)C)cc2)[nH]c1=O` the figure was 77% (inactive); with `O=C(CSc1nc(-c2ccc(F)cc2)[nH]c1-c1ccc(F)cc1)Nc1ccc2c(c1)OCO2`, 97% (inactive); with `CN1C(C(=O)Nc2ccc(OC(F)(F)F)cc2)=CC(c2ccc3c(c2)OCO3)=NS1(=O)=O`, 80% (inactive).
Consider `CCOc1ccc(CNCc2c(C(=O)O)n(Cc3ccc(OC)cc3)c3ccccc23)cc1`, for which the survival was 82% (inactive).
In the case of `NC(=O)CSc1ncnc2c1cnn2-c1ccccc1`, the survival was 82% (inactive).
With `O=C1OC(C(=O)Nc2ccc(Cl)c(C(F)(F)F)c2)Cc2ccccc21` (stereo not given) the figure was 55% (inactive); with `CC(C)CN(CCNC(=O)c1cc(=O)[nH]c2ccc(S(=O)(=O)N3CCCCCC3)cc12)CC(C)C`, 86% (inactive); with `COc1ccc(NC(=O)CSc2nc(C)cc(C)c2C(=O)Nc2ccccc2OC)cc1`, 51% (inactive).
With `CSc1ccc(CNC(=O)c2ccc3c(c2)N(C)C(=O)C2CCCCN32)cc1` (stereo not given) the figure was 92% (inactive); with `CCc1ccccc1NC(=O)C1=C(C)C(=O)OC12CCCCCC2`, 58% (inactive).
With `Cc1ccc(-c2noc(CN(C(=O)c3ccc(C(C)(C)C)cc3)C(C)C)n2)cc1` the figure was -4% (active).
Regarding `Cc1oc2ccc(O)c(CN3CCN(C)CC3)c2c1C(=O)Nc1cccc(C(F)(F)F)c1`, the survival was 81% (inactive).
For the molecule `Cc1nc2nncn2c(N2CCN(c3ccccc3)CC2)c1C`, the survival is 83% (inactive).
In the case of `CCN(CC)CCNc1ncnc2c1cnn2-c1cc(Cl)ccc1C`, the survival is 77% (inactive).
Then `COc1ccc(-c2nc3ccccc3o2)cc1NC(=O)c1cc(Br)ccc1OC`, with 40% (active); and `Cc1ccc(OCC(=O)Nc2ccc(S(=O)(=O)Nc3ncccn3)cc2)c(C(C)(C)C)c1`, with 47% (active).
Regarding `O=C(NCCCc1nc2ccccc2n1Cc1ccccc1F)c1ccco1`, the survival is 63% (inactive).
With `O=C(Nc1cc(-c2ccccc2)sc1C(=O)O)c1cccc(F)c1` the figure was 38% (active); with `CCN(C(=O)c1cc2c(s1)-c1c(C)cccc1OC2)c1cc(C)ccc1C`, -1% (active).
With `COc1ccc(-c2cc(C(F)(F)F)n3nc(C(=O)Nc4cc(Cl)cc(Cl)c4)cc3n2)cc1` the figure was 86% (inactive).
`CC(=O)c1ccc(N2CCN(C(=O)NCc3noc4ccc(C)cc34)CC2)cc1`: the survival is 45% (inactive).
Then `COc1ccc(CNC(=O)c2cc3cccc4c3n2CC(C)S4)c(OC)c1` (stereo not given), with 122% (inactive); and `Cc1cc(C)c(OCC(=O)N(Cc2ccc(N(C)C)cc2)Cc2ccco2)c(C)c1`, with 49% (inactive); and `CCCc1nn2c(=O)cc(COC(=O)c3ccc(NC(=O)COc4ccc(F)cc4)cc3)nc2s1`, with 37% (active).
With `COc1cccc(NC(=O)CSc2nc3ccccc3n2C)c1` the figure was 37% (active).
Then `Cn1c(=O)n(C)c2cc(CNCc3ccccc3)ccc21`, with 88% (inactive); and `CCOC(=O)c1ccc(NC(=O)c2nsc3ccccc23)cc1`, with 60% (inactive).
Take `Cc1ccccc1-c1nc2cc(NC(=O)COc3ccc(F)cc3)ccc2o1`: the survival was 56% (inactive).
For the molecule `CC(C)CCN1C(=O)c2ccccc2CC1(C)C(=O)NC1CCC(C)CC1` (stereo not given), the survival is 100% (inactive).
Then `Cc1ccc(-c2noc(-c3cccnc3NCc3ccco3)n2)cc1`, with 65% (inactive).
Then `CCCN1C2CCCC1CC(NC(=O)NC1CCCCC1)C2` (stereo not given), with 59% (inactive); and `COc1cccc2sc(N(Cc3cccnc3)C(=O)C3CCCCC3)nc12`, with 86% (inactive); and `COCCn1c(SCC(=O)c2ccc(C)cc2)nc2cc(C(=O)NC3CCCC3)ccc2c1=O`, with 89% (inactive).
With `CCC(C(=O)NCCC(C)C)N(C(=O)Cn1nnc(-c2ccc(C)cc2)n1)c1cccc(O)c1` (stereo not given) the figure was 37% (active); with `Cc1ccc(NC(=O)CSc2nnc(-c3ccc([N+](=O)[O-])cc3)o2)c(C)c1`, 73% (inactive).
For the molecule `Cc1cccc(CC(=O)NC2CC(=O)N(c3ccc4c(c3)OCCO4)C2)c1` (stereo not given), the survival is 72% (inactive).
With `COc1ccc(OC)c(CNc2ncnc3onc(-c4ccc(Cl)cc4)c23)c1` the figure was 53% (inactive); with `O=C(c1ccc2c(c1)OCO2)c1cn(Cc2ccc(F)cc2)c2ccccc2c1=O`, 68% (inactive); with `NC(=O)c1c(NC(=O)c2noc3c2CCCC3)sc2c1CCCC2`, 40% (active).
With `O=C(NCCCN1CCN(c2ccc(F)cc2)CC1)c1cnn(-c2ccc(F)cc2)c1-n1cccc1` the figure was 70% (inactive).
Consider `Cc1cccc(NC(=O)CN2C(=O)CSc3ccc(S(=O)(=O)N4CCCC4)cc32)c1C`, for which the survival was 92% (inactive).
With `CCOC(=O)c1c(NC(=O)COc2c(C)cc(Cl)cc2Cl)sc2c1CCCC2` the figure was 53% (inactive); with `CCCCCNC(=O)c1ccc2c(c1)ncn2-c1cccc(C)c1`, 0% (active).
Take `CCOc1ccc(-c2cc(C(=O)N3CCN(S(=O)(=O)c4cc(Cl)ccc4OC)CC3)[nH]n2)cc1`: the survival is 73% (inactive).
With `CCN(C(=O)c1oc2ccc(S(=O)(=O)N3CCCCCC3)cc2c1C)c1ccccc1` the figure was 124% (inactive); with `CCCN(CCC)S(=O)(=O)c1ccc(C)cc1`, 97% (inactive).
`CN(C)c1ccc(-c2nc3ccccn3c2NC2CCCC2)cc1`: the survival is 83% (inactive).
With `COc1ccc(OC)c(NC(=O)CN2C(=O)CCc3cc(S(=O)(=O)N4CCCCC4)ccc32)c1` the figure was 32% (active).
With `CCC(=O)Nc1ccc(Cl)c(-c2nc3ccccc3[nH]2)c1` the figure was 49% (active); with `COc1ccc(C2=NC3(CCCCCC3)N(CC(=O)Nc3cccc(Cl)c3)C2=O)cc1`, 68% (inactive); with `CC(C)CCOc1ccc(Oc2nc(N(C)C)nc(N(C)C)n2)nn1`, 62% (inactive).
In the case of `COc1cc(Nc2nc(-c3ccc(OC)c(OC)c3)nc3ccccc23)cc(OC)c1`, the survival is -2% (active).
With `O=C1c2[nH]nc(-c3ccccc3O)c2C(c2ccccc2F)N1Cc1cccnc1` (stereo not given) the figure was 87% (inactive); with `COc1ccc(C(=O)Nc2ccc3nc(N4CCCCC4)cc(C)c3c2)c(OC)c1`, 44% (active).
Then `Cc1ccc(-c2nc(NC(=O)CSc3ccc4ccccc4n3)ns2)cc1`, with 77% (inactive); and `O=C(Nc1ccc(C(F)(F)F)cc1)c1cc(S(=O)(=O)N2CCCc3ccccc32)ccc1F`, with 101% (inactive).
For `CCc1cc(=O)oc2c(C)c3c(cc12)CN(CCc1ccccc1)CO3`, the survival was 71% (inactive).
Then `CCOc1ccc(CNC(=O)c2ccc3c(c2)nc2n3CCOC2)cc1`, with 90% (inactive).
With `CCOC(=O)c1c(NC(=O)COc2cccc(C)c2C)sc2c1CCC(CC)C2` (stereo not given) the figure was 59% (inactive); with `CCC1Oc2ccc(C)cc2N(CC(=O)NCCc2ccccc2)C1=O` (stereo not given), 80% (inactive).
As for `COc1ccccc1CNC(=O)CN1C(=O)CCCc2ccccc21`, the survival was 94% (inactive).
With `c1ccc(CNc2nc3ccccc3c3nc(-c4ccccc4)nn23)cc1` the figure was 54% (inactive); with `CCn1c(NC(C)=O)nc2ccccc21`, 85% (inactive); with `Cc1ccc(N2CC(c3nnc(Cc4ccc(F)cc4)o3)CC2=O)cc1` (stereo not given), 24% (active).
With `CCOC(=O)c1ccccc1NC(=O)COc1cc(=O)n(CC)c2ccccc12` the figure was 53% (inactive); with `CN(C)c1ccc(C(CNC(=O)c2ccccc2)N2CCc3ccccc32)cc1` (stereo not given), 115% (inactive).
Then `CC1CCCCN1CCCNC(=O)c1cc(Sc2cccc(Cl)c2)nc2ccccc12` (stereo not given), with 68% (inactive); and `Cc1cc(S(=O)(=O)N(C)Cc2ccccc2)ccc1-n1cnnn1`, with 81% (inactive).
With `Cc1ccc(-n2nc3c(=O)n(C(C)C(=O)O)nc(C)c3c2C)cc1` (stereo not given), the survival is 101% (inactive).
Then `CCOc1ccccc1NS(=O)(=O)c1cnc(N)nc1`, with -1% (active); and `O=C(COc1ccccc1Cl)Nc1ccccc1OCc1cc(=O)n2ccccc2n1`, with 92% (inactive).
Take `COc1cccc(CSc2nc3n(n2)C(c2ccccc2C)C(C(=O)Nc2ccccc2OC)=C(C)N3)c1` (stereo not given): the survival is 69% (inactive).
Consider `Cc1ccc(NC(=O)CCCn2c(=O)c3cccn3c3ccccc32)c(C)c1`, for which the survival was 49% (inactive).
Then `CCCCSc1nnc2c(n1)OC(c1ccc(Br)s1)N(C(C)=O)c1ccccc1-2` (stereo not given), with 47% (inactive).
With `CC(=O)c1ccc(NC(=O)CSc2nnc3ccc(-c4ccc(Cl)cc4)nn23)cc1` the figure was 83% (inactive).
Then `CCOc1ccccc1NC(=O)C(CC)Sc1nc2ccncc2[nH]1` (stereo not given), with 122% (inactive).
Take `CCc1cccc(NC(=O)c2cnc(SC)nc2-c2ccccc2)c1`: the survival was 84% (inactive).
Then `COc1ccc(-c2cc(C(=O)NCc3ccc(F)cc3)no2)cc1`, with 178% (inactive); and `COc1ccc(CNc2nc3ccccc3c3nc(-c4ccccc4)nn23)cc1`, with 35% (active); and `CCCCN(C)CCNC(=O)CN1C(=O)CSc2ccc(S(=O)(=O)N3CCCCC3)cc21`, with 113% (inactive).
For the molecule `COc1ccc(CNC(=O)c2cc3c(=O)n(C)c4ccccc4c3n2C)c(OC)c1`, the survival was 50% (inactive).
In the case of `Cc1ccc(C2C=C(c3ccc(F)cc3)Nc3nc(CCCO)nn32)cc1` (stereo not given), the survival was 53% (inactive).
As for `Cc1ccc(Cl)cc1NC(=O)CN1C(=O)CSc2ccc(S(=O)(=O)N3CCCC3)cc21`, the survival is 97% (inactive).
With `Cc1cccc(CNC(=O)c2ccc(Cn3c(=O)c4cccn4c4cccnc43)cc2)c1` the figure was 48% (active).
